Experimental data published in ChEMBL document CHEMBL1961873, “Compounds: GSK PKIS; Assays: Nanosyn kinase panel” (2012).

Legend:
[1] = molecular target: Leukocyte tyrosine kinase receptor (Homo sapiens) (UniProt P29376); conditions: at 1 µM;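 also: each value is the mean inhibition of LTK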
[2] = molecular target: Tyrosine-protein kinase Lyn (Homo sapiens) (UniProt P07948); conditions: at 0.1 µM
[3] = molecular target: Tyrosine-protein kinase Lyn (Homo sapiens) (UniProt P07948); conditions: at 1 µM
[4] = molecular target: Tyrosine-protein kinase Lyn (Homo sapiens) (UniProt P07948); conditions: at 0.1 µM; remark: listed apart in the source
[5] = molecular target: Tyrosine-protein kinase Lyn (Homo sapiens) (UniProt P07948); conditions: at 1 µM; remark: listed apart in the source
[6] = molecular target: T1, Tyrosine-protein kinase Mer (Homo sapiens) (UniProt Q12866); conditions: at 0.1 µM
T1 sequence (whole entry): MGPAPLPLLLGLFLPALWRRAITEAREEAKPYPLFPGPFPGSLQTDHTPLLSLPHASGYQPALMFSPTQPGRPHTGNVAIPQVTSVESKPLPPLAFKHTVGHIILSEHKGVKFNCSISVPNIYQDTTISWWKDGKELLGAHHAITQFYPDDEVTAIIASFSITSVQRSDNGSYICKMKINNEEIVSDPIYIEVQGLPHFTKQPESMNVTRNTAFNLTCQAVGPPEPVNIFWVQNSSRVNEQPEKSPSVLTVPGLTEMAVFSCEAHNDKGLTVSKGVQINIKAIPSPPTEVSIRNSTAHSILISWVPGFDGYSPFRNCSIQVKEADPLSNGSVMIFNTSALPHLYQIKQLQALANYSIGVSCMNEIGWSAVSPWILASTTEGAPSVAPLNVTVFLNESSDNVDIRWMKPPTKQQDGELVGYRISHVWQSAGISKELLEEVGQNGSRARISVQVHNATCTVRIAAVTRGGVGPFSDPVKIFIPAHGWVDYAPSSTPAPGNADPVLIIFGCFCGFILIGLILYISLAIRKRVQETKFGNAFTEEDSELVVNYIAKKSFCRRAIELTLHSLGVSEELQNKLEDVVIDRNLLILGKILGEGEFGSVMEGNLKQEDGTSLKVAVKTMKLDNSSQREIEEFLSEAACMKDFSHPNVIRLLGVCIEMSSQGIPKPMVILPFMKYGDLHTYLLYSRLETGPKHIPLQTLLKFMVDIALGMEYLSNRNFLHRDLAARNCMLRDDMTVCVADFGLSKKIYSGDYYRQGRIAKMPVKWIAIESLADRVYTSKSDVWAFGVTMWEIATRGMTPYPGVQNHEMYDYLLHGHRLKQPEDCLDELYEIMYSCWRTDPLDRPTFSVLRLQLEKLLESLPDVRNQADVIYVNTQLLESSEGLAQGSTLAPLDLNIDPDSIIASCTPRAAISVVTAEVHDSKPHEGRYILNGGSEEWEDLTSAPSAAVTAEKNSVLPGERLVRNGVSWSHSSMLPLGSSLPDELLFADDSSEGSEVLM

[7] = molecular target: T1, Tyrosine-protein kinase Mer (Homo sapiens); conditions: at 1 µM
[8] = molecular target: Hepatocyte growth factor receptor (Homo sapiens) (UniProt P08581); conditions: at 0.1 µM
Chain of Hepatocyte growth factor receptor (Homo sapiens) (P08581 whole entry): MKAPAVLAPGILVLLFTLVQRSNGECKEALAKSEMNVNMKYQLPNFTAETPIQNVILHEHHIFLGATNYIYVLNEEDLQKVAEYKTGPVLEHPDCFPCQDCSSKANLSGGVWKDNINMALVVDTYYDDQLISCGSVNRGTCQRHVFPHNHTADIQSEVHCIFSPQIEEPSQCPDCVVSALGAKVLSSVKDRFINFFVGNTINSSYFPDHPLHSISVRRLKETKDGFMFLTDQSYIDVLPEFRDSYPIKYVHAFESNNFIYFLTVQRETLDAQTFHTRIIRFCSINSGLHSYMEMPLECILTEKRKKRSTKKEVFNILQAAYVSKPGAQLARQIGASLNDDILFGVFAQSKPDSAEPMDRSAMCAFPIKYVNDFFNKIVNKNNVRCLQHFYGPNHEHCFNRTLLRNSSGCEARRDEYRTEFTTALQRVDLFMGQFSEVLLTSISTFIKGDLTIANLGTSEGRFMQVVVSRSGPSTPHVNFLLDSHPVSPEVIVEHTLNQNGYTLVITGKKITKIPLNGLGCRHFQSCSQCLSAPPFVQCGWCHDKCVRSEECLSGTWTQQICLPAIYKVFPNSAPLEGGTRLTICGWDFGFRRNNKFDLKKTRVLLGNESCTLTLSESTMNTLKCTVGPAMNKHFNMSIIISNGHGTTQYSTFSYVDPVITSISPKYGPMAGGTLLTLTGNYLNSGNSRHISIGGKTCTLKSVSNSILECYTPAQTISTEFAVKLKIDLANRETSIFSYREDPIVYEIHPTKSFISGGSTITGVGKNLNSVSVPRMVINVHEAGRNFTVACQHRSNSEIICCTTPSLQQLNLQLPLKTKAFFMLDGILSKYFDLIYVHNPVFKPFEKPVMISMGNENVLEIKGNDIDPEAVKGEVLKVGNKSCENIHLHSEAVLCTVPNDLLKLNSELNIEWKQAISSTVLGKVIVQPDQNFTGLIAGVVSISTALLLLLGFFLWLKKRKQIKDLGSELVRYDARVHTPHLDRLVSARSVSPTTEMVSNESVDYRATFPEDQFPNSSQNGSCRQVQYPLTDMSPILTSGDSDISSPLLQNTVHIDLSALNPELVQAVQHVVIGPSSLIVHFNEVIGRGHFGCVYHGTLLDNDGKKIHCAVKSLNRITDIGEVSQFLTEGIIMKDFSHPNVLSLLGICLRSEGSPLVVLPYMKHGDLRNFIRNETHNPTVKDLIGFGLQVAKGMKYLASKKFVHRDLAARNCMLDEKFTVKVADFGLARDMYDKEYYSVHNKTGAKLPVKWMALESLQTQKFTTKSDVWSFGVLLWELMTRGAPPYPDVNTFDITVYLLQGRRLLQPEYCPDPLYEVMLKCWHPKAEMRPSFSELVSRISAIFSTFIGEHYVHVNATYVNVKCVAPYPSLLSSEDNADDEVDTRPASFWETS

[9] = molecular target: Hepatocyte growth factor receptor (Homo sapiens) (UniProt P08581); conditions: at 1 µM
[10] = molecular target: T2, Muscle, skeletal receptor tyrosine-protein kinase (Homo sapiens) (UniProt O15146); conditions: at 0.1 µM
T2 sequence (whole entry): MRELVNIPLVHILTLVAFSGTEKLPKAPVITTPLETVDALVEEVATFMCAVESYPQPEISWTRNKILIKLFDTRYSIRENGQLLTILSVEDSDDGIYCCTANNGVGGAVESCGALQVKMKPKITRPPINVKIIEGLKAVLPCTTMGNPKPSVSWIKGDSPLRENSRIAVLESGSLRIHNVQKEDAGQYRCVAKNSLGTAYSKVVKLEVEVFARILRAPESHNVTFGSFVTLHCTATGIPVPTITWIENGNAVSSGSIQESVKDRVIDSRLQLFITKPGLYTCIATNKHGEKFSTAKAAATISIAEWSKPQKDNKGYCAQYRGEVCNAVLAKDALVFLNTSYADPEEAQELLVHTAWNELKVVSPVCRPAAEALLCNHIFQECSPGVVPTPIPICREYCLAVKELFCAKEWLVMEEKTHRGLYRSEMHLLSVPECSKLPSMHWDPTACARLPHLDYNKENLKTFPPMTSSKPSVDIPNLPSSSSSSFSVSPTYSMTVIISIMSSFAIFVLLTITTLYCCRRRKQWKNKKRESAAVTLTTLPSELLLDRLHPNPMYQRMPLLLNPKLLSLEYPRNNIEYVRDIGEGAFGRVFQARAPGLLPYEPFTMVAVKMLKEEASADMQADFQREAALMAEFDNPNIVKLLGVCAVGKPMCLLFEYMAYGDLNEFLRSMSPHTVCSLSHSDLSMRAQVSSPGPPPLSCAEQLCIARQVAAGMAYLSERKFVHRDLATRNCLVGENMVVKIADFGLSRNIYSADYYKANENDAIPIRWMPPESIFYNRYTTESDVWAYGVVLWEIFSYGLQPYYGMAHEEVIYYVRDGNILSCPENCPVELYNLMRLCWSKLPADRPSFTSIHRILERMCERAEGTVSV

[11] = molecular target: T2, Muscle, skeletal receptor tyrosine-protein kinase (Homo sapiens); conditions: at 1 µM
[12] = molecular target: Platelet-derived growth factor receptor alpha (Homo sapiens) (UniProt P16234); conditions: at 0.1 µM
Chain of Platelet-derived growth factor receptor alpha (Homo sapiens) (P16234 whole entry): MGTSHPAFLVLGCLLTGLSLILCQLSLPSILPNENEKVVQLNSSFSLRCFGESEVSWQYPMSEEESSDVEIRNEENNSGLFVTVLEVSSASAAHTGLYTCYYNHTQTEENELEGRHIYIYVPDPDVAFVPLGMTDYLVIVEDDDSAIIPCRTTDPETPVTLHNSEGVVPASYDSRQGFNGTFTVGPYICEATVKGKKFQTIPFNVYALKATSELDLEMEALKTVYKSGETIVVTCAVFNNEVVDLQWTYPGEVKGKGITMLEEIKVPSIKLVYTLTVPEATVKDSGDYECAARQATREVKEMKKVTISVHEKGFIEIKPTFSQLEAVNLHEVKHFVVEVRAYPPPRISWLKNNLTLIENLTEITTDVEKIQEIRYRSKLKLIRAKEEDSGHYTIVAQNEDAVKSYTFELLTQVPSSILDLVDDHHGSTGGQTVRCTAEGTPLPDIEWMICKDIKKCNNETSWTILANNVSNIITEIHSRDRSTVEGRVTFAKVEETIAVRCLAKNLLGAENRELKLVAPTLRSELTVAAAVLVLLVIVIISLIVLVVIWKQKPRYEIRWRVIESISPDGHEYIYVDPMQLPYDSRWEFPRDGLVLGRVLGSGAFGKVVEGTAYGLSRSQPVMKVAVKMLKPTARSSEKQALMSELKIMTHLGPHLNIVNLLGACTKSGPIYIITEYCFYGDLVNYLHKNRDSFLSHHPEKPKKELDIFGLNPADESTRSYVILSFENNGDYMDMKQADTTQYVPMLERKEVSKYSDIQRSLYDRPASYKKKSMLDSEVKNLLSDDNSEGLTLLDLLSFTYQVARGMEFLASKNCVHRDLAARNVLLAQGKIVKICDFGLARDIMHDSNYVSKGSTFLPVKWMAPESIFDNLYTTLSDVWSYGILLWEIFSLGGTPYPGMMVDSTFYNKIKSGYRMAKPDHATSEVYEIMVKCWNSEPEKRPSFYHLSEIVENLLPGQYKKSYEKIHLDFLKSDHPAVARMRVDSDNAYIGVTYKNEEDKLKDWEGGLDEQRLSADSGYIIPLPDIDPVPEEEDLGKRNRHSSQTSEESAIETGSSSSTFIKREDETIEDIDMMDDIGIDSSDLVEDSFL

[13] = molecular target: Platelet-derived growth factor receptor alpha (Homo sapiens) (UniProt P16234); conditions: at 1 µM
[14] = system: Platelet-derived growth factor receptor alpha (Homo sapiens), P16234 [D842V]; conditions: at 0.1 µM
Chain of Platelet-derived growth factor receptor alpha (Homo sapiens), P16234 [D842V] (P16234 whole entry D842V): as the sequence (P16234 whole entry) above, with D842V counted along it

[15] = system: Platelet-derived growth factor receptor alpha (Homo sapiens), P16234 [D842V]; conditions: at 1 µM
[16] = system: Platelet-derived growth factor receptor alpha (Homo sapiens), P16234 [T674I]; conditions: at 0.1 µM
Chain of Platelet-derived growth factor receptor alpha (Homo sapiens), P16234 [T674I] (P16234 whole entry T674I): as the sequence (P16234 whole entry) above, with T674I counted along it

[17] = system: Platelet-derived growth factor receptor alpha (Homo sapiens), P16234 [T674I]; conditions: at 1 µM
[18] = system: Platelet-derived growth factor receptor alpha (Homo sapiens), P16234 [V561D]; conditions: at 0.1 µM
[19] = system: Platelet-derived growth factor receptor alpha (Homo sapiens), P16234 [V561D]; conditions: at 1 µM
[20] = molecular target: Platelet-derived growth factor receptor beta (Homo sapiens) (UniProt P09619); conditions: at 0.1 µM;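 also: reported value is the mean percent inhibition of the kinase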

| SMILES | inhibition [1] | inhibition [2] | inhibition [3] | inhibition [4] | inhibition [5] | inhibition [6] | inhibition [7] | inhibition [8] | inhibition [9] | inhibition [10] | inhibition [11] | inhibition [12] | inhibition [13] | inhibition [14] | inhibition [15] | inhibition [16] | inhibition [17] | inhibition [18] | inhibition [19] | inhibition [20] |
| --- | --- | --- | --- | --- | --- | --- | --- | --- | --- | --- | --- | --- | --- | --- | --- | --- | --- | --- | --- | --- |
| CS(=O)(=O)Nc1ccc(-c2cc(-c3ccccc3)cc(C(N)=O)c2N)cc1 | 2.83% | 0.46% | 3.24% | -1.81% | 0.8% | 0.78% | -0.18% | -1.07% | 2.34% | 1.31% | 5.45% | 5.04% | 12.1% | -0.88% | 1.32% | 3.63% | 9.21% | 3.05% | 5.7% | 4% |
| CN(c1ccc(NC(=O)NCCN2CCOCC2)cc1)c1ccnc(Nc2ccc(CS(C)(=O)=O)cc2)n1 | 5.29% | 4.34% | 14.9% | 2.19% | 13.6% | 1.6% | 6.28% | 3.89% | 41.4% | 3.78% | 8.61% | 51.8% | 84.4% | 2.7% | 28.6% | 63.9% | 95% | 61.6% | 90.1% | 33.7% |
| CCn1c(-c2nonc2N)nc2cncc(C(=O)NCCNC)c21 | 5.16% | 5.55% | 6.4% | 3.01% | 4.46% | 3.05% | 3.22% | 1.82% | 4.45% | 5.69% | -0.23% | 5.61% | 14.2% | 4.53% | 7.01% | 3.41% | 11.4% | 3.13% | 5.82% | 16.2% |
| COc1ccc2ncn(-c3cc(O[C@H](C)c4ccccc4C(F)(F)F)c(C(N)=O)s3)c2c1 | 1.97% | 0.92% | 1.75% | -0.04% | 1.72% | -0.24% | 2.59% | -3.32% | 0.66% | 3.55% | 22.4% | 8.31% | 35.4% | 4.46% | 24.9% | 0.36% | 9.23% | 5.47% | 26.1% | 6.65% |
| NC(=O)c1ccc2c(-c3ccnc(NCCCO)n3)c(-c3ccc(F)cc3)nn2c1 | 6.21% | 6.82% | 12.1% | 4.82% | 10.6% | 5.01% | 14.2% | 7.18% | 15.1% | 3.34% | 2.08% | 5.5% | 16.9% | 4.25% | 8.75% | 6.06% | 6.59% | 4.18% | 14.3% | 4.83% |
| Cc1cc(O)cc(C)c1/C=C/c1cncc(C(=O)OC(C)(C)C)c1 | 2.98% | 13.7% | 57.2% | 13.6% | 53.4% | 1.26% | 2.87% | 4.92% | 5.5% | 3.21% | 3.99% | 9.43% | 42.6% | 5.23% | 14.7% | 4.63% | 5.73% | 14.4% | 51% | 9.17% |
| COc1cc2c(cc1Nc1nc(Nc3cccc(F)c3C(N)=O)c3cc[nH]c3n1)N(C(=O)CN1CCN(C(C)C)CC1)CC2 | 80.7% | 0.63% | -0.57% | -1.56% | -0.54% | 1.98% | 3.27% | 5.94% | 1.99% | 1.22% | 8.69% | -1.51% | 15.2% | -0.49% | 1.55% | 2.01% | 2.59% | -0.47% | 11.6% | 1.46% |
| FC(F)(F)CNc1nccc(-c2cnn3ncccc23)n1 | 0.86% | 3.13% | 3.07% | 2.86% | 1.59% | 2.37% | -0.52% | 0.67% | 9.54% | 2.13% | -2.34% | 0.78% | 10.1% |  | 4.9% | 1.52% | 4.54% | 0.59% | 2.85% | 2.11% |
| COc1cc(Nc2ncc(-c3ccccc3)o2)cc(OC)c1 | 5.66% | 8.05% | 27.4% | 5.81% | 22.1% | 3.6% | 4.87% | 3.69% | 5.98% | 2.95% | 4.72% | 17.5% | 54.3% | 4.08% | 12.3% | 19.5% | 76.4% | 38.5% | 64.3% | 20.5% |
